# Activity calls are given as the source filed them.
# Columns and labels:
# [1] = E. coli DRC41 culture turbidity changes, primary screen, E. coli filamentation inducer project, strain DRC41, OD650, 48 h (AID 1152);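 also: E. coli MC1000 strain DRC41 lacking acrAB efflux pump and sulA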; settings: E. coli DRC41 (acrAB sulA), higher = more signal, called active from +8 up or from −8 down
# [2] = small-molecule binders of probe aLefty1, primary screen, biochemical, small-molecule microarray, 635/667 nm fluorescence (AID 1153); settings: higher = more signal;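 also: score merges spot fluorescence with signal-to-noise ratio from the scanned slide images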
# [3] = PSAC antagonists in infected red cells, primary screen, cell-based, P. falciparum Indochina, OD700, 1 h (AID 1154); settings: P. falciparum Indochina infected RBC osmotic lysis, higher = more signal, called active from +8 up or from −8 down
# [4] = PSAC antagonists in infected red cells, primary screen, cell-based, P. falciparum Indochina, OD700, 2 h (AID 1155);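 also: lysis reports solute entry through the parasite surface anion channel PSAC; channel blockers reduce lysis of infected cells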; settings: P. falciparum Indochina infected erythrocytes, osmotic lysis OD700; higher = more signal, called active from +8 up or from −8 down
# [5] = osmotic lysis modulators in infected erythrocytes, primary screen, PSAC antagonist project, cell-based, P. falciparum Indochina, OD700, 3 h (AID 1156); settings: higher = more signal, called active from +8 up or from −8 down
# [6] = PSAC antagonists in infected red cells, primary screen, cell-based, P. falciparum Indochina, OD700, 18 h (AID 1157); settings: P. falciparum Indochina infected erythrocytes, osmotic lysis OD700, 18 h; higher = more signal, called active from +8 up or from −8 down
# [7] = modulators of S6 phosphorylation in cells, primary screen, cell-based, A549, cytoblot, luminescence, serum-stimulated (AID 1158); settings: A549 phospho-S6 cytoblot, 5 h, higher = more signal;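 also: serum-stimulated A549 lung adenocarcinoma cells; signal is phosphorylated S6 detected by cytoblot immunostaining with HRP secondary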
# [8] = target: NADPH oxidase 2 (Homo sapiens) (UniProt P04839); assay: NOX2-dependent H2O2 signal modulators, primary screen, NOX inhibitor project, cell-based, HEK293-NOX2, PMA-stimulated, Amplex Red fluorescence (AID 1159); settings: 45 min, higher = more signal, called active from +8 up or from −8 down; also: test concentration not given here
# Sequence of NADPH oxidase 2 (Homo sapiens) (P04839 whole entry, looked up): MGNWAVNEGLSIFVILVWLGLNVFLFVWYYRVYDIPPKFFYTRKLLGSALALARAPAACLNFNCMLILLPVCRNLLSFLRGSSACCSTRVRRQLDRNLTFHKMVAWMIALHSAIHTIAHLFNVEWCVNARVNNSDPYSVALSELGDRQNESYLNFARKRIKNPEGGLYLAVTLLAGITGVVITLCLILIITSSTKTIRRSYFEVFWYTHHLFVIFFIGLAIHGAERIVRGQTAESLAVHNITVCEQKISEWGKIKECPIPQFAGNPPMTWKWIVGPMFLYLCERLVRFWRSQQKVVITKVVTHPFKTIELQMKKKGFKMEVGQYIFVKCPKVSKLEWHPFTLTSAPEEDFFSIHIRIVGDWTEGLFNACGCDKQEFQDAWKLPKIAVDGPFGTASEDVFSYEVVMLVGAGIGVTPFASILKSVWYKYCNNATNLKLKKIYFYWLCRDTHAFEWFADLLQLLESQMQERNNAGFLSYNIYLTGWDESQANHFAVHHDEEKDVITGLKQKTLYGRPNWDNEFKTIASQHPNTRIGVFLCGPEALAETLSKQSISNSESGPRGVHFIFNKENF
# [9] = target: NADPH oxidase 4 (Homo sapiens) (UniProt Q9NPH5); assay: NOX4-dependent H2O2 signal modulators, primary screen, NOX inhibitor project, cell-based, HEK293-NOX4, tetracycline-induced, Amplex Red fluorescence (AID 1160); settings: 45 min, higher = more signal, called active from +8 up or from −8 down
# Sequence of NADPH oxidase 4 (Homo sapiens) (Q9NPH5 whole entry, looked up): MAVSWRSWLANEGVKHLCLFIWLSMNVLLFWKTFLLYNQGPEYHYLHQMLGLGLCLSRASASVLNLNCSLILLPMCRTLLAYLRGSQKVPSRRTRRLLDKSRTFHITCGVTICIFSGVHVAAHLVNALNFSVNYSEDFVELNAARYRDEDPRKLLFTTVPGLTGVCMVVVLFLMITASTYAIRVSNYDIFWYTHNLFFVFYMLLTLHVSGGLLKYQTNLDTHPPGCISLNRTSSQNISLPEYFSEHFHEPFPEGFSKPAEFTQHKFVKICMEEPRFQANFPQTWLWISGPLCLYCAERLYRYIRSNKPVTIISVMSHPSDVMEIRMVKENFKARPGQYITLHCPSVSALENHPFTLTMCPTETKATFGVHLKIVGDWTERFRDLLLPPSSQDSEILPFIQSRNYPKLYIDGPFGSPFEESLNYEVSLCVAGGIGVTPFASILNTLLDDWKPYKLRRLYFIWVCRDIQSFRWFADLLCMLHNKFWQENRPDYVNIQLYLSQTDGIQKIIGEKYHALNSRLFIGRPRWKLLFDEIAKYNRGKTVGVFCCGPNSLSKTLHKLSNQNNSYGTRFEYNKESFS
# [10] = target: NADPH oxidase 5 (Homo sapiens) (UniProt Q96PH1); assay: NOX5-dependent H2O2 signal modulators, primary screen, NOX inhibitor project, cell-based, HEK293-NOX5, Amplex Red fluorescence (AID 1161); settings: HEK293-NOX5, ionomycin, 45 min, higher = more signal
# Sequence of NADPH oxidase 5 (Homo sapiens) (Q96PH1 whole entry, looked up): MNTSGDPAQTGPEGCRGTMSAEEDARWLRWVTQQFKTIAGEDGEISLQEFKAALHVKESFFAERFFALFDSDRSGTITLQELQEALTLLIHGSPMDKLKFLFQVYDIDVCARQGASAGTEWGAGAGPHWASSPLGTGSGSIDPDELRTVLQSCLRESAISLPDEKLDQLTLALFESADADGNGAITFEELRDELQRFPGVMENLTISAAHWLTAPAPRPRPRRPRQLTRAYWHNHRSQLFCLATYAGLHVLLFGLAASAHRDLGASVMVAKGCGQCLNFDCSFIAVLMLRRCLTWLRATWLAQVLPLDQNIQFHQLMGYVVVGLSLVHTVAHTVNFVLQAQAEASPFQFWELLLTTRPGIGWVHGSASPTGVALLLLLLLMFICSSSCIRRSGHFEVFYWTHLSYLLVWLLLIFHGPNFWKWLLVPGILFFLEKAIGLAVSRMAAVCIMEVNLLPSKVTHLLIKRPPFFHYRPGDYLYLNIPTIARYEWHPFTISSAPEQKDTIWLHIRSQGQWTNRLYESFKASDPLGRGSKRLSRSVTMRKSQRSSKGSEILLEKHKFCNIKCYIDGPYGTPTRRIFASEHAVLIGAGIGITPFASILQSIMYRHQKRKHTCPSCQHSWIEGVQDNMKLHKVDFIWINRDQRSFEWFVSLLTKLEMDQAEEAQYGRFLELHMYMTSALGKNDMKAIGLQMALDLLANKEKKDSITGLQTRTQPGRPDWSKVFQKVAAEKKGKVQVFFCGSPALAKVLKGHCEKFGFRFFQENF
# [11] = A549 cell viability effects, profiling panel, calcein-AM fluorescence, 48 h, basal (AID 1162); settings: higher = more signal; also: test concentration not given here
# [12] = adipocyte viability effects, profiling panel, cell-based, 3T3-L1 adipocytes, calcein-AM fluorescence, 48 h, basal (AID 1163); settings: 3T3-L1 adipocytes viability, higher = more signal; also: test concentration not given here
# [13] = HepG2 cell viability effects, profiling panel, calcein-AM fluorescence, 48 h, basal (AID 1164); settings: higher = more signal; also: test concentration not given here
# [14] = MM1S cell viability effects, profiling panel, calcein-AM fluorescence, 48 h, basal (AID 1165); settings: higher = more signal;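 also: viability of MM1S multiple myeloma cells under basal unstimulated conditions; test concentration not given here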
# [15] = basal RPMI8226 viability, no added stimulus, profiling panel, cell-based, calcein-AM fluorescence, 48 h, PK04 Diversity Set (AID 1166); settings: RPMI8226 myeloma viability, higher = more signal;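 also: cells grown under basal conditions without added stimulus; test concentration not given here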
# [16] = basal HepG2 mitochondrial membrane potential changes, profiling panel, cell-based, JC-1 fluorescence, 24 h, 100 nL compound (AID 1167); settings: higher = more signal; also: test concentration not given here
# [17] = basal 3T3-L1 adipocyte mitochondrial potential changes, profiling panel, cell-based, JC-1 fluorescence, 3T3-L1 adipocytes, 24 h, 100 nL compound (AID 1168); settings: JC-1 mitochondrial fluorescence, higher = more signal, called active from +8 up or from −8 down; also: test concentration not given here
# [18] = basal RPMI8226 mitochondrial membrane potential changes, profiling panel, cell-based, JC-1 fluorescence, 24 h, 100 nL compound (AID 1169); settings: RPMI8226 myeloma, JC-1 mitochondrial potential fluorescence, higher = more signal; also: test concentration not given here
# [19] = basal MM1S mitochondrial membrane potential changes, profiling panel, cell-based, JC-1 fluorescence, 24 h, 100 nL compound (AID 1170); settings: higher = more signal; also: test concentration not given here
# [20] = A549 lung cancer cell viability effects, profiling panel, resazurin fluorescence, 24 h, PK04 Diversity Set (AID 1171); settings: higher = more signal, called active from +8 up or from −8 down; also: test concentration not given here
SMILES,z-score [1],composite z-score [2],z-score [3],z-score [4],z-score [5],z-score [6],z-score [7],z-score [8],z-score [9],z-score [10],z-score [11],z-score [12],z-score [13],z-score [14],z-score [15],z-score [16],z-score [17],z-score [18],z-score [19],z-score [20]
COC(=O)[C@@]1(Cc2ccc(OC)cc2)[C@H]2c3cc(C(=O)N(C)C)n(CCc4c[nH]c5ccc(O)cc45)c3C[C@H]2CN1C(=O)c1ccccc1,-1.58 (inactive),0.825,4.25 (inactive),1.25 (inactive),0.396 (inactive),1.23 (inactive),0.092,0.689 (inactive),0.0624 (inactive),1.14,-1.66,-0.737,0.197,-1.98,-1.32,0.941,-0.966 (inactive),-0.564,-1.37,-1.33 (inactive)
CCOC(=O)C[C@H]1[C@H](OC(=O)c2ccc(-c3ccccc3)cc2)[C@@H](NC(=O)C2CCCCC2)c2cc(OCCCO)ccc2N1C(=O)c1ccccc1,-0.915 (inactive),-0.263,0.479 (inactive),0.705 (inactive),-0.138 (inactive),0.505 (inactive),1.09,0.169 (inactive),-0.849 (inactive),1.49,-0.28,0.557,0.137,-0.412,-0.203,0.383,-0.983 (inactive),0.115,-0.101,-1.01 (inactive)
COc1ccc(NN2C(C(O)c3ccccn3)C=CC3C(=O)N(C4CCCCC4)C(=O)C32)cc1 (stereo not given),0.29 (inactive),0.267,3.45 (inactive),0.539 (inactive),0.34 (inactive),0.536 (inactive),-0.552,-0.973 (inactive),-3.8 (inactive),-2.33,-0.834,0.23,1.44,-1.3,-3.2,-0.645,-0.089 (inactive),0.201,-1.51,0.342 (inactive)
CC(C)(C)OC(=O)CC[C@@]1(C(=O)O)N=C(c2ccc(OCCCO)cc2)O[C@@H]1c1ccccc1,0.0442 (inactive),0.284,6.52 (inactive),0.0947 (inactive),-0.819 (inactive),0.0734 (inactive),-0.407,0.104 (inactive),1.27 (inactive),0.548,-0.662,-0.982,-0.289,-0.764,0.335,-0.602,-0.445 (inactive),0.855,-0.939,0.477 (inactive)
CC(C)(C)OC(=O)CC[C@]1(C(=O)N2CCOCC2)N=C(c2ccc(OCCCO)cc2)O[C@H]1c1ccccc1,1.12 (inactive),0.0468,22.9 (active),5.18 (inactive),1.05 (inactive),0.815 (inactive),-0.208,-0.291 (inactive),-0.457 (inactive),-0.474,0.134,0.233,1.01,1.38,0.0928,0.839,0.453 (inactive),0.0149,-0.703,-0.743 (inactive)
COc1ccc(CCNC(=O)[C@@]2(Sc3ccc(C)cc3)CC(=O)N(Cc3cc(C(F)(F)F)cc(C(F)(F)F)c3)[C@@H]2c2ccc(CO)cc2I)cc1,0.0818 (inactive),0.0509,10.5 (active),1.25 (inactive),-0.459 (inactive),0.132 (inactive),0.179,1.15 (inactive),-1.07 (inactive),0.562,0.154,-0.208,0.0649,-1.46,-1.96,-1.08,-0.208 (inactive),-0.165,-2.1,0.469 (inactive)
COc1ccc([Si](C)(C)[C@H]2[C@H](CCn3cc(CCO)nn3)O[C@@]3(C(=O)N(Cc4ccc(N5C(=O)c6cccc7cccc5c67)cc4)c4ccccc43)[C@@H]2C)cc1,1.91 (inactive),0.108,4.64 (inactive),0.882 (inactive),0.134 (inactive),-0.627 (inactive),1.64,-0.985 (inactive),1.82 (inactive),1.44,-1.61,1.36,-4.11,-2.56,-4.29,-0.0483,-0.712 (inactive),-1.09,-2.18,-2.57 (inactive)
[N-]=[N+]=Nc1ccccc1[C@H]1OC(c2ccc(OCCCO)cc2)=N[C@@]1(CCS(=O)(=O)c1ccccc1)C(=O)N1CCCCC1,-0.311 (inactive),0.495,29.8 (active),23.1 (active),3.29 (inactive),3.04 (inactive),1.04,-1.34 (inactive),0.303 (inactive),-0.265,-0.851,1.5,-0.641,-1.56,-2.7,0.43,-0.903 (inactive),-0.877,-0.801,-1.01 (inactive)
C=CCNC(=O)[C@@H]1[C@H]2C(=O)O[C@H](c3ccccc3)[C@H](c3ccccc3)N2[C@H](c2ccccc2OCCO)[C@@]12C(=O)N(C(=O)OCCOC)c1ccc(C#CC3=CCCCC3)cc12,0.889 (inactive),-0.0075,2.66 (inactive),0.741 (inactive),0.123 (inactive),0.906 (inactive),0.325,1.54 (inactive),1.44 (inactive),1.32,0.428,1.16,-0.555,-2.48,-2.4,-0.149,1.74 (inactive),-1.01,-1.82,-0.996 (inactive)
COc1ccc([Si](C)(C)[C@H]2[C@H](CCn3cc([C@H](O)c4ccccc4)nn3)O[C@@]3(C(=O)N(Cc4cccc(N5C(=O)c6cccc7cccc5c67)c4)c4ccccc43)[C@@H]2C)cc1,-0.749 (inactive),-0.0141,1.23 (inactive),-0.38 (inactive),-0.58 (inactive),0.376 (inactive),-0.0203,0.918 (inactive),1.57 (inactive),1.56,-0.252,0.0344,-0.506,-0.342,-1.56,-0.411,-1.63 (inactive),-0.00407,-0.319,-0.884 (inactive)
CN1C(=O)C2C(C1=O)C1C=C(c3ccc(CO)cc3)C2C(c2cccs2)N1Cc1cccc(OC(F)(F)F)c1 (stereo not given),-0.652 (inactive),0.0999,17.4 (active),3.33 (inactive),1.81 (inactive),1.43 (inactive),0.624,-2.71 (inactive),-1.35 (inactive),-2.6,0.567,1.25,-0.617,-0.314,-2.96,-1.71,-1.12 (inactive),-0.722,-0.556,-0.665 (inactive)
CC(C)OC(=O)CC(=O)CC(O)c1cccc(C#N)c1 (stereo not given),1.27 (inactive),0.273,1.65 (inactive),-0.261 (inactive),-1.36 (inactive),-1.2 (inactive),1.29,0.247 (inactive),0.89 (inactive),-0.0191,1.59,0.136,0.886,0.387,0.518,0.575,0.837 (inactive),0.105,-1.56,0.481 (inactive)
COc1ccc(C(O)C2C=CC3C(=O)N(Cc4ccccc4)C(=O)C3N2n2cnnc2)c2ccccc12 (stereo not given),-0.855 (inactive),0.425,0.782 (inactive),-0.11 (inactive),1.57 (inactive),-1.58 (inactive),2.01,-2.98 (inactive),-0.674 (inactive),-3.65,0.0609,0.936,0.0591,0.405,-1.34,-0.722,0.895 (inactive),-0.992,-0.129,-0.96 (inactive)
CCCC=C(CCC)[C@@H](NP(=O)(c1ccccc1)c1ccccc1)c1ccc(C(F)(F)F)cc1,-1.5 (inactive),-0.485,-0.56 (inactive),-0.647 (inactive),-0.309 (inactive),-1.24 (inactive),0.828,0.147 (inactive),1.46 (inactive),1.81,-0.779,-0.531,-0.365,0.463,0.218,-0.497,-1.53 (inactive),0.72,-0.379,0.472 (inactive)
COCCCNC(=O)[C@]1(CCC(=O)OC(C)(C)C)N=C(c2ccc(OCCCO)cc2)O[C@@H]1c1ccccc1,0.134 (inactive),-0.166,14.7 (active),1.61 (inactive),0.58 (inactive),0.57 (inactive),-0.507,-0.00397 (inactive),0.689 (inactive),-0.139,0.369,-0.342,-0.797,0.326,-0.0674,-0.145,0.0968 (inactive),0.86,-0.705,0.119 (inactive)
O=C(CS)NCCCCCCNC(=O)[C@@H]1C[C@@H]2C(=O)N3CCC[C@H]3C(=O)N2[C@@H]1c1cccc(OCCO)c1,1.89 (inactive),0.113,2.94 (inactive),-0.677 (inactive),1.94 (inactive),-1.78 (inactive),2.09,1.17 (inactive),0.87 (inactive),0.222,2.14,0.426,1.02,0.0848,0.449,-0.151,0.193 (inactive),0.0158,0.111,-0.659 (inactive)
COC(=O)[C@@]1(Cc2ccc(F)cc2)[C@H]2c3cc(C(=O)N4CCCC4)n(CCc4c[nH]c5ccc(OC)cc45)c3C[C@H]2CN1C(=O)c1ccccc1,-1.06 (inactive),1.97,4.03 (inactive),-0.165 (inactive),0.217 (inactive),-0.583 (inactive),1.03,-3.07 (inactive),0.118 (inactive),-2.39,-2.28,0.787,-0.906,-2.13,-4.1,1,-1.33 (inactive),-0.917,-2,-1.63 (inactive)

# Reference: PubChem BioAssay
